From PubChem BioAssay
An excerpt weighted towards active compounds, which were near 1.6% of everything screened.
KCNQ2 inh: inhibitors of rat KCNQ2 potassium channel | O88943 | CHO-K1 KCNQ2, FluxOR thallium flux, 20 min; active compounds read low | B-score at 10 µM | hit rate 1.1% among 310,000 | AID 2156;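 active means fluorescence ratio B-score at most minus 3 library SDs, with starting brightness B-score within 2 library SDs, cut at about -5.5 in these data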
Target sequence (O88943 whole entry, looked up): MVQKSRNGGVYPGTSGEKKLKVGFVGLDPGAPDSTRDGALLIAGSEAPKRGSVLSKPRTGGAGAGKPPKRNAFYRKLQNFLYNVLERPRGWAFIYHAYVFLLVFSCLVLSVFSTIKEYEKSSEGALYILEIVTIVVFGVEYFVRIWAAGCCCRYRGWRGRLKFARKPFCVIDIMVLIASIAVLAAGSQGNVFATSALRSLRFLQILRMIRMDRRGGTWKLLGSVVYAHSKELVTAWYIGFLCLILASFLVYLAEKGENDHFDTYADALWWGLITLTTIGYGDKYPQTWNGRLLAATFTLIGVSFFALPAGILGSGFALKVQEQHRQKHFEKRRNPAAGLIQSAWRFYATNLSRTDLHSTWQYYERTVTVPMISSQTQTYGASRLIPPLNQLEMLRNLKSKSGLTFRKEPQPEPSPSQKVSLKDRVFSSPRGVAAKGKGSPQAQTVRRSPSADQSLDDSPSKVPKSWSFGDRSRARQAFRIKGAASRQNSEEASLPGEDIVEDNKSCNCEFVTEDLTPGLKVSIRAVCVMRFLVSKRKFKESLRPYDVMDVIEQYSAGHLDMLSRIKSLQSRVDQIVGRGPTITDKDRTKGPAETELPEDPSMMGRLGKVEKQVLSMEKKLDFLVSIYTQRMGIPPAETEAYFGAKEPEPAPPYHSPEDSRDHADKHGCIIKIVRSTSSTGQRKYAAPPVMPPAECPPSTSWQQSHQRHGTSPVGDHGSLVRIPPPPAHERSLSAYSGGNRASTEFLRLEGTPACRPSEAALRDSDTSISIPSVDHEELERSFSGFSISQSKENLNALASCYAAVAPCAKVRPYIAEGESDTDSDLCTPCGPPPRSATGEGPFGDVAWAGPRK
KCNQ2 pot: potentiators of rat KCNQ2 potassium channel; hit rate 0.54% among 310,000; B-score at 10 µM; CHO-K1 KCNQ2, FluxOR thallium flux fluorescence; active compounds read high;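 active means fluorescence ratio B-score at least 3 SD of library B-scores, with initial fluorescence B-score within 3 of them, cut at about 5.3 in these data; same plate scores as AID 2156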;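 further: B-score of peak minus minimum over baseline fluorescence ratio after K+ and Tl+ stimulus; positive B-score means potentiation of KCNQ2 with more thallium influx and brighter signal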
* marks the source's active call; other numbers are inactive results; i = inactive; . = no result given.

SMILES	KCNQ2 inh	KCNQ2 pot
COc1ccc(-c2oc3c(CC=C(C)C)c(O[C@@H]4O[C@H](CO)[C@@H](O)[C@H](O)[C@H]4O)cc(O)c3c(=O)c2O[C@@H]2O[C@@H](C)[C@H](O)[C@@H](O)[C@H]2O)cc1	i	.
C/C(=N\Nc1nc(N2CCCCC2)nc(N2CCOCC2)n1)c1cccs1	-7.62*	-7.62
O=C(COc1cccc2ccccc12)N1c2ccccc2CCc2ccccc21	-7.15*	-7.15
Cc1ccn2c(NC(=O)C(C)(C)Oc3ccc(Cl)cc3)c(-c3cccs3)nc2c1	-6.36*	-6.36
Cc1ccc2oc(C(=O)N(C)CCC(O)c3ccccc3)c(C)c2c1 (configuration not stated)	i	.
CCN(CC(=O)NC1CC1)S(=O)(=O)c1ccc(OC)cc1	i	0.95
COc1ccccc1CNC(=O)[C@@H]1CCCN1S(=O)(=O)c1ccc(C)cc1	i	0.01
CCCCc1nc(SCCOC)c2c(=O)n(C)c(=O)n(C)c2n1	i	2.04
O=C(Cn1c(=O)n(CC(=O)NCc2ccccc2)c2ccccc21)NCc1ccccc1	i	.
CC1CCCN(c2ccc(C(=O)NCc3ccc4c(c3)OCO4)cc2[N+](=O)[O-])C1 (configuration not stated)	i	8.28*
Fc1cccc2sc(Nc3nc4cc5c(cc4s3)OCCO5)nc12	i	3.52
CCS(=O)(=O)N1Cc2ccccc2CC1C(=O)NC(C)C12CC3CC(CC(C3)C1)C2 (configuration not stated)	i	.
O=C(O)CC(Cc1ccccc1)(C(=O)O)c1ccccc1 (configuration not stated)	i	1.21
CSc1c(CC(=O)Nc2ccccc2)n(C)c2ccccc12	i	.
CCOc1ccccc1NC(=O)NC1(C(=O)NCc2cccnc2)CCCCC1	i	1.33
CC1C(=O)C(C)C(c2ccc3c(c2)OCO3)NC1c1ccc2c(c1)OCO2 (configuration not stated)	i	.
CCOC(=O)C1=C(COC(=O)/C=C/c2ccco2)NC(=O)NC1C (configuration not stated)	i	1.37
CC(C)(Cc1ccccc1)/[N+]([O-])=C\c1ccccc1	i	.
Cc1ccc(C(=O)NCCC(=O)N2CCCC2)cc1	i	0.83
Cc1cc(C)c2c(=O)n(CC(=O)NCCCN3CCN(c4ccccc4F)CC3)sc2n1	-9.95*	-9.95
CCCCCCCNC(=O)C1(CC2CC(c3cccc(Br)c3)=NO2)CCN(C(=O)c2ccccc2)CC1 (configuration not stated)	i	.
Cc1nc(NC(=S)NC(=O)c2cccs2)ccc1Br	i	9.4*
Cc1ccccc1-c1nc(CN2CCCC(C(=O)NCc3cccnc3)C2)c(C)o1 (configuration not stated)	i	9.04*
O=C(CN(C(=O)c1csnn1)c1cccc(C(F)(F)F)c1)NCCc1ccccc1	i	0.72
O=C(NC(=S)Nc1cccc(NC(=S)NC(=O)c2ccco2)n1)c1ccco1	i	.
SMILES	KCNQ2 inh	KCNQ2 pot
Cc1cc(C)cc(NC(=S)/C(=C(\[O-])c2ccc(Cl)s2)[n+]2cccc(C)c2)c1	-6.04*	-6.04
CCOc1ccc(S(=O)(=O)N2CCN(C(=O)C3CCC3)CC2)cc1	i	0.02
COc1ccccc1CNC(=O)CN(Cc1ccc(Cl)cc1)S(C)(=O)=O	-5.88*	-5.88
O=C(Nc1ccc(F)c(F)c1)c1ccc(F)c(S(=O)(=O)N2CCC3(CC2)OCCO3)c1	i	5.44*
O=C(NC(Cc1c[nH]c2ccccc12)C(=O)O)c1cccs1 (configuration not stated)	i	.
COc1ccc(-c2cccc(NC(=O)COc3ccc(Cl)cc3)c2)nn1	i	0.58
O=C(O)CCn1c(SCCOc2ccccc2F)nc2ccccc21	i	.
C=CCN1C(=S)CC(c2ccccc2)=Nc2ccccc21	-6.73*	-6.73
Cc1cccc(C)c1OCC(=O)Nc1ccccc1C(F)(F)F	-7.01*	-7.01
O=C(/C=C/c1ccc(Br)cc1)c1ccco1	i	.
Cc1ccc(-c2csc(NC(=S)NC(=O)c3ccco3)n2)cc1	i	10.7*
CC(C)(C)C(=O)[C@H]1[C@H](c2ccccc2)[C@@]2(N=C(c3ccccc3)OC2=O)C2c3ccccc3C=NN21 (some centres not stated)	-6.2*	-6.2
Nc1c(C(=O)NCc2ccc(Cl)cc2)sc2nc3c(c(C(F)(F)F)c12)CCC3	-6.07*	-6.07
Clc1cccc(Cl)c1Cn1cnc2c(NCc3ccco3)ncnc21	i	0.45
O=C(NC(=S)N1CCN(c2ccc(Cl)cc2[N+](=O)[O-])CC1)c1ccco1	i	.
COc1ccc(OCC(=O)Nn2c(-c3ccc(C)cc3)nc3ccccc3c2=O)cc1	i	.
CCc1ccc(N2CC(C(=O)Nc3ccc(S(=O)(=O)N4CCOCC4)cc3)CC2=O)cc1 (configuration not stated)	i	.
CC1CCCN(CCOCCOc2ccc(Br)cc2Cl)C1 (configuration not stated)	i	.
CCOc1ccc(CN(C)CC(=O)Nc2cccc3ccccc23)cc1OC	i	.
O=C(N1CCC(n2nc(-c3ccccc3)oc2=O)CC1)C1(c2ccc(Cl)cc2)CC1	-8.22*	-8.22
O=CN1CCN(C(=O)CC(c2ccccc2)c2cc(Br)ccc2O)CC1 (configuration not stated)	i	0.56
O=C(CSc1nc2cc(Cl)ccc2s1)N1CCCc2ccccc21	-5.92*	-5.92
